PubChem BioAssay (NCATS)
Where “and” joins values, the source holds several entries; their conditions need not be identical. Identical values can stand only once. Inconclusive results are not listed. More than one record can exist for a structure, and the calls need not agree. Values without a mark were called inactive. Calls of active or inactive are those of the source. Calls follow the shape of the dose curve; as a rule, active = well fitted inhibition curve with a large enough effect; inconclusive = small, poorly fitted or top-dose-only effect; inactive = flat fitted curve, though single readings scatter.

Tested on: HEK293
Assay: Cytotoxic Profiling of Annotated Libraries Using Quantitative High-Throughput Screening (AID 1296008); also: nearly all actives have a fitted effect of over 60% in size
Conditions: Five cell lines viability, CellTiter-Glo ATP luminescence, 48-72 h; max response: stronger effect = lower value
From the text: Cell-based phenotypic screening is a commonly used approach to discover biological pathways, novel drug targets, chemical probes and high-quality hit-to-lead molecules. Many hits identified from high-throughput screening campaign are ruled out through a series of follow-up potency, selectivity/specificity, and cytotoxicity assays. Prioritization of molecules with little or no cytotoxicity for a more in-depth downstream evaluation influence the future direction of projects, so cytotoxicity profiling of the screening libraries at early stage is essential for increasing the likelihood of candidate success. […] For the annotated library, we also examined the primary targets and mechanistic pathways regularly associated with cell death. To our knowledge, this is the first study to use high-throughput screening to profile large libraries for cytotoxicity assessment in both normal and cancer cell lines. In summary, the results generated here constitutes a valuable resource for the scientific community and provides insight on identifying cytotoxic compounds with particular mechanisms of action, and prioritizing compounds with suitable cytotoxicity profile for further evaluation.
A pintool (Kalypsys) was used to transfer 23 nL of compound solution to the 1536-well assay plates. After 48 or 72 hr incubation at 37 degree Celsius, 5% CO2 and 95% humidity, 2.5 uL of CellTiter-Glo (Promega) was dispensed into each well using a dispenser (Aspect Automation, St. Paul, MN) with solenoid valves (Lee Valves, Westbrook CT). Plates were left at room temperature for 10 min before imaging the ATP-coupled luminescence using a ViewLux microplate imager (PerkinElmer, Waltham, MA).
% is scaled to controls: 0 for no effect and ±100 for the full control effect; potency is read from the fitted curve at half-maximal effect.

| Compound | outcome | Potency | max response |
| --- | --- | --- | --- |
| COc1ncnc(NS(=O)(=O)c2ccc(N)cc2)c1OC | inactive | 3.32 µM (active) |  |
| CC(C)NCC(O)c1ccc(NS(C)(=O)=O)cc1 (stereo not given) |  |  | 0.785% |
| O=C(O)c1cc(=O)[nH]c(=O)[nH]1 |  |  | -5.89% and -6.58% |
| COc1cc([C@@H]2c3cc4c(cc3[C@H](O)[C@H]3COC(=O)[C@H]23)OCO4)cc(OC)c1OC |  | 0.0422 µM (active) | -87.1% |
| CC1=CC(=O)c2ccccc2C1=O | inactive |  | 2.41% |
| CNNCc1ccc(C(=O)NC(C)C)cc1 | inactive |  | 2.6% |
| O=C(O)c1cn(C2CC2)c2cc(N3CCNCC3)c(F)cc2c1=O | inactive |  |  |
| CCC(C)(C)c1ccc(CC(C)CN2C[C@@H](C)O[C@@H](C)C2)cc1 (stereo not given in full) |  |  | -0.508% and -3.77% |
| CC(=O)Oc1ccccc1C(=O)Nc1ncc([N+](=O)[O-])s1 |  |  | -13.9% |
| OC(Cn1cncn1)(Cn1cncn1)c1ccc(F)cc1F |  |  | -0.0788% and -5.53% |
| OCc1ccc(-c2nn(Cc3ccccc3)c3ccccc23)o1 |  | 14.8 µM (active) |  |
| COc1cc2ncnc(Nc3cccc(Cl)c3)c2cc1OC |  | 0.372 µM (active) |  |
| C[C@]12C=CC(=O)C=C1CC[C@@H]1[C@@H]2C(=O)C[C@@]2(C)[C@H]1CC[C@]2(O)C(=O)CO |  |  | -4.32% and 0.184% |
| COc1ccc(-c2ccc3cc(C(=O)O)ccc3c2)cc1C12CC3CC(CC(C3)C1)C2 |  |  | 3.2% |
| CCn1cc(C(=O)O)c(=O)c2cc(F)c(N3CCNCC3)nc21 | inactive |  | -5.1% |
| CCCCOc1ccc(CC(=O)NO)cc1 |  |  | -50.4% |
| CS(=O)(=O)c1ccc([C@@H](O)[C@@H](CO)NC(=O)C(Cl)Cl)cc1 |  | 2.99 µM (active) |  |
| CCc1cc(C(N)=S)ccn1 | inactive |  | -11.8% |
| CCC(=O)O[C@]1(C(=O)CCl)[C@@H](C)C[C@H]2[C@@H]3CCC4=CC(=O)C=C[C@]4(C)[C@@]3(F)[C@@H](O)C[C@@]21C |  |  | -0.886% |
| Cc1cc(NS(=O)(=O)c2ccc(N)cc2)no1 |  |  | 1.33% and -5.68% |
| CN1CCN(c2c(F)cc3c(=O)c(C(=O)O)cn4c3c2OCN4C)CC1 | inactive |  | -2.04% |
| CCOC(=O)[C@H](CCc1ccccc1)N[C@H]1CCc2ccccc2N(CC(=O)O)C1=O |  | 18.7 µM (active) |  |
| COc1cc2c(Nc3ccc(Br)cc3F)ncnc2cc1OCC1CCN(C)CC1 |  | 26.4 µM (active) | -4.93% |
| C[C@@H](NCCCc1cccc(C(F)(F)F)c1)c1cccc2ccccc12 |  | 15 µM (active) | -18.5% |
| CCCCc1oc2ccc(NS(C)(=O)=O)cc2c1C(=O)c1ccc(OCCCN(CCCC)CCCC)cc1 |  | 11.6 µM (active) |  |
| COc1c(N2CCNC(C)C2)c(F)cc2c(=O)c(C(=O)O)cn(C3CC3)c12 (stereo not given) |  |  | -24.5% |
| CCN(C)C(=O)Oc1cccc([C@H](C)N(C)C)c1 | inactive |  | -9.47% |
| O=C(N[C@H](CO)[C@H](O)c1ccc([N+](=O)[O-])cc1)C(Cl)Cl | inactive | 15.4 µM (active) |  |
| COc1cc2nc(N3CCCN(C)CC3)nc(NC3CCN(Cc4ccccc4)CC3)c2cc1OC |  | 6.62 µM (active) |  |
